CF NFkB inh = inhibitors of cystic fibrosis induced NF-kB. KKLEB NF-kB-GFP reporter, PAF-induced, GFP fluorescence overnight. inhibition, % at 5 µM. hit rate 0.86% among 360,000. AID 588850;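 active means at least 50% inhibition at 5 µM, scaled per plate between neutral and stimulator controls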;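 further: PAF is a Pseudomonas aeruginosa culture filtrate used as stimulus; plate controls were PAF-stimulated DMSO wells for no effect and unstimulated DMSO wells for full effect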
KKLEB tox = counter-screen for CF NF-kB inhibitors: cytotoxicity; hit rate 0.36% among 360,000; KKLEB CF airway cells viability, ATPlite luminescence, overnight; stronger effect = lower value; cells stimulated with P. aeruginosa culture filtrate; activity change (cytotoxicity), % at 5 µM;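 active means corrected activity change at or below -50% at 5 µM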
TWEAK-Fn14 inh = TWEAK-Fn14 signaling inhibition | inhibition, % at 10 µM | TWEAK-stimulated Fn14 reporter cells, luciferase luminescence, 8 h | hit rate 2% among 360,000; in the data active means inhibition above about 50%
TROY signal inh = inhibitors of TROY-dependent NF-kB signaling; AID 1347056; hit rate 0.98% among 360,000; Q293 LMP1-TROYcd NF-kB luciferase reporter, 4 h; inhibition, % at 10 µM;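 active means compounds whose plate-normalised and pattern-corrected inhibition of the luciferase reporter signal at the single screening dose is 50% or more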
HIF-2a inh = blocks HIF-2a reporter activity | 786-0 RCC cells HIF-2a reporter, luciferase luminescence, overnight | inhibition, % at 18.8 µM | hit rate 0.72% among 360,000;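 active means inhibition of the luminescence signal of 40% or more relative to plate controls, in a single-dose primary screen at 18.75 µM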
Peg3 promoter = inhibitors of Peg3 promoter; hit rate 1.7% among 360,000; HeLa PEG-Prom luciferase reporter, luminescence, overnight; inhibition, % at 20 µM;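 active means inhibition of at least 50% at 20 µM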
An asterisk follows results filed as active. Sampled rows, rich in hits. Any-hit rate of the full collection: about 4%.

How did CCOc1ccc(-c2onc(C(F)(F)F)c2-c2cscn2)c(O)c1 do in these assays?
CF NFkB inh: 0; KKLEB tox: 10; TWEAK-Fn14 inh: -2; TROY signal inh: 16; HIF-2a inh: -21; Peg3 promoter: 4

How did C/C(=N\NC(=O)c1ccc(-c2ccccc2)cc1)C1C(=O)c2ccccc2C1=O do in these assays?
CF NFkB inh: 29; KKLEB tox: -7; TWEAK-Fn14 inh: 46; TROY signal inh: 56*; HIF-2a inh: 6; Peg3 promoter: 37

What do the screens show for `C=CCN=C(NC#N)SCc1ccccc1`?
CF NFkB inh: 18; KKLEB tox: 6; TWEAK-Fn14 inh: -21; TROY signal inh: 8; HIF-2a inh: 1; Peg3 promoter: 14

Results for Cc1ccc2nsnc2c1S(=O)(=O)N(Cc1cc2cccc(C)c2[nH]c1=O)CC1CCCO1 (centres undefined) ?
CF NFkB inh: 35; KKLEB tox: -20; TWEAK-Fn14 inh: 17; TROY signal inh: 16; HIF-2a inh: 6; Peg3 promoter: 84*

Results for CC(OC(=O)Cn1nnc2ccccc21)C(=O)NC1CCCC1 (centres undefined) ?
CF NFkB inh: -5; KKLEB tox: 10; TWEAK-Fn14 inh: 17; TROY signal inh: 4; HIF-2a inh: 2; Peg3 promoter: 3

Results for O=C(Nc1nccs1)c1ccc(Br)c(S(=O)(=O)N2CCCC2)c1 ?
CF NFkB inh: 22; KKLEB tox: -6; TWEAK-Fn14 inh: 97*; TROY signal inh: 4; HIF-2a inh: -56; Peg3 promoter: -27

What do the screens show for `CCOC(=O)c1c(C)oc2c1c(C(c1cccnc1)N1CCOCC1)c(O)c1ccccc12` (centres undefined)?
CF NFkB inh: 30; KKLEB tox: -7; TWEAK-Fn14 inh: 98*; TROY signal inh: -9; HIF-2a inh: 32; Peg3 promoter: -161

Results for CCOC(=O)C1(C)CCN1C(=O)c1ccc(C(C)(C)C)cc1 (centres undefined) ?
CF NFkB inh: -8; KKLEB tox: -3; TWEAK-Fn14 inh: 5; TROY signal inh: -17; HIF-2a inh: -26; Peg3 promoter: -46

Results for CN=C(NC1CCCCC1)c1ccc([N+](=O)[O-])cc1 ?
CF NFkB inh: 0; KKLEB tox: -4; TWEAK-Fn14 inh: 2; TROY signal inh: 0; HIF-2a inh: 17; Peg3 promoter: 10

Results for O=C(Cn1cnnn1)OCC(=O)c1ccc(Cl)s1 ?
CF NFkB inh: 0; KKLEB tox: 3; TWEAK-Fn14 inh: -6; TROY signal inh: 71*; HIF-2a inh: 13; Peg3 promoter: 17

How did CC(=O)c1cn(CCOc2cc(C)ccc2C)c2ccccc12 do in these assays?
CF NFkB inh: -7; KKLEB tox: 3; TWEAK-Fn14 inh: 100*; TROY signal inh: 0; HIF-2a inh: 4; Peg3 promoter: 2

What do the screens show for `Cc1nc2n[nH]c(N)c2nc1C`?
CF NFkB inh: 8; KKLEB tox: -2; TWEAK-Fn14 inh: 3; TROY signal inh: -12; HIF-2a inh: -15; Peg3 promoter: -10

How did Cc1cc(C)n(-c2nc(SCCN(C)C)c3c4c(sc3n2)CCCC4)n1 do in these assays?
CF NFkB inh: 12; KKLEB tox: -31; TWEAK-Fn14 inh: -41; TROY signal inh: 17; HIF-2a inh: -271; Peg3 promoter: 83*

What do the screens show for `Cc1oc(-c2ccccc2Cl)nc1CSCC(=O)O`?
CF NFkB inh: 9; KKLEB tox: -7; TWEAK-Fn14 inh: 15; TROY signal inh: 15; HIF-2a inh: 18; Peg3 promoter: 20

How did COc1cccc(NC(=O)C2CCN(c3cnccn3)CC2)c1 do in these assays?
CF NFkB inh: 4; KKLEB tox: 1; TWEAK-Fn14 inh: 98*; TROY signal inh: -2; HIF-2a inh: 5; Peg3 promoter: 0

What do the screens show for `C[C@]12C=CC(=O)C=C1CC[C@@H]1[C@@H]2[C@@H](O)C[C@@]2(C)[C@H]1CC[C@]2(O)C(=O)COC(=O)CCC(=O)O`?
CF NFkB inh: 56*; KKLEB tox: 16; TWEAK-Fn14 inh: -4; TROY signal inh: 21; HIF-2a inh: 32; Peg3 promoter: 12

How did CC1CCCN(CCCNC(=O)c2ccc3c(c2)N(Cc2ccccc2F)C(=O)c2ccccc2S3(=O)=O)C1 (centres undefined) do in these assays?
CF NFkB inh: 6; KKLEB tox: -16; TWEAK-Fn14 inh: 8; TROY signal inh: 17; HIF-2a inh: 28; Peg3 promoter: 10

What do the screens show for `CCc1cccc2c(C(=O)CN3C(=O)NC(C)(c4cccc5ccccc45)C3=O)c[nH]c12` (centres undefined)?
CF NFkB inh: -10; KKLEB tox: -8; TWEAK-Fn14 inh: -2; TROY signal inh: 33; HIF-2a inh: -3; Peg3 promoter: 60*

How did COc1ccc(NC(C)=O)cc1NC(C)C(=O)Nc1ccc(F)cc1 (centres undefined) do in these assays?
CF NFkB inh: -4; KKLEB tox: -2; TWEAK-Fn14 inh: -3; TROY signal inh: -3; HIF-2a inh: 14; Peg3 promoter: 5

Results for COc1ccc(-c2noc(C3CCCN(C(=O)c4ccc(F)cc4)C3)n2)cc1 (centres undefined) ?
CF NFkB inh: -13; KKLEB tox: 9; TWEAK-Fn14 inh: -18; TROY signal inh: -19; HIF-2a inh: -54; Peg3 promoter: -32

How did COCCn1c(C)cc(C(=O)COC(=O)c2ccc[nH]c2=O)c1C do in these assays?
CF NFkB inh: 11; KKLEB tox: 2; TWEAK-Fn14 inh: 71*; TROY signal inh: 59*; HIF-2a inh: 31; Peg3 promoter: 52*

Results for COc1ccc(CC(N)c2csc(Nc3ccc(C(=O)c4ccccc4)cc3)n2)cc1 (centres undefined) ?
CF NFkB inh: 28; KKLEB tox: -24; TWEAK-Fn14 inh: -9; TROY signal inh: 28; HIF-2a inh: -41; Peg3 promoter: 66*

What do the screens show for `COc1ccccc1-c1noc(-c2ccncc2)n1`?
CF NFkB inh: 5; KKLEB tox: -4; TWEAK-Fn14 inh: 1; TROY signal inh: -39; HIF-2a inh: -158; Peg3 promoter: -179

How did c1ccc(-c2csc3ncnc(NCC4COc5ccccc5O4)c23)cc1 (centres undefined) do in these assays?
CF NFkB inh: 28; KKLEB tox: -16; TWEAK-Fn14 inh: 91*; TROY signal inh: 59*; HIF-2a inh: 7; Peg3 promoter: 27

How did O=C(Nc1ccc(F)cc1F)C1CCCN(c2ncnc3c2nc2n3CCCCC2)C1 (centres undefined) do in these assays?
CF NFkB inh: -2; KKLEB tox: -23; TWEAK-Fn14 inh: -2; TROY signal inh: 21; HIF-2a inh: 19; Peg3 promoter: 28

What do the screens show for `O=C(/C=C/c1ccnc2ccccc12)c1cccs1`?
CF NFkB inh: 61*; KKLEB tox: -14; TWEAK-Fn14 inh: 65*; TROY signal inh: 70*; HIF-2a inh: -98; Peg3 promoter: 102*

Results for COc1ccc(C)cc1S(=O)(=O)N1CCN(C(=O)c2ncoc2-c2ccc(C)cc2)CC1 ?
CF NFkB inh: 1; KKLEB tox: 7; TWEAK-Fn14 inh: 85*; TROY signal inh: -2; HIF-2a inh: 13; Peg3 promoter: -5

Results for OC(CCCC(O)c1ccccc1)c1ccccc1 (centres undefined) ?
CF NFkB inh: 4; KKLEB tox: 13; TWEAK-Fn14 inh: 31; TROY signal inh: -15; HIF-2a inh: -6; Peg3 promoter: 6

Assay outcomes from PubChem.
